{
  "source": "the supplement of paper PMC8728848",
  "binders": {"B1": {"name": "PX14379D-pdi-530-26-530 (Parabacteroides distasonis) (protein)", "chain": "DETVYDKLPADDFGQSTAELNALIGNSHNTMKKFWTEYMHLSECSGSMAVTPTRRGGDWYDGGQYREIYMHTWTSQTSRVKSAWKAATEAIGTCNEAIRKLQNSEILTEEEKAQDVADLRGVRAFWIYVMMDYWGNIPLLTEFHPTDKVFPGNSSRQEVFDWLIQEVEEIKDICPPATTENYGSFTQGAAYSLLAKLYLNAEAWGVTFSGNAYQKVIDNCDKVMAMGYILEPNWKDNFSVTNENSKEAILAATFSSSDTGNDGNVKNELHNNTLHYKDYLSLGITASGTWNGICAQPEYVRLFDEEDARLDGTFLTGLMIDKSTGKPIMTDHNNELNHTIDVNMIPGMEYDGTNWSAVEQHDGARCFKWEFASDLTSSMGNDFHIFRLADIYLMKAEALLRGGGSVSEATALVNTIRERGYGNSDHNYATVTLKEVQLERRLELAWEVYSRQDDIRFGCFTTGMWPQSNCERKADDYLKLLPVSQDAWQVNPNLKQNPGYAAFSK"}},
  "test_in_all_cases": "glycan array binding signal (z-score within array); higher = stronger binding",
  "conditions_in_all_cases": "glycan notation: IUPAC condensed, linker removed",
  "key": {"[1]": {"molecular_target": "Man(a1-2)Man(a1-6)[Man(a1-3)]Man(a1-6)[Man(a1-2)Man(a1-2)Man(a1-3)]Man", "procedure,_shortened": "(§1)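 Glycan array data came from 3228 arrays in the Consortium for Functional Glycomics database, and only arrays with an available protein sequence were kept. Glycan names were put into IUPAC-condensed notation, and columns mapping to the same glycan were averaged. The binding signal is a within-array Z-score, averaged across arrays of one protein sequence run at different concentrations or buffers and across linkers. A negative Z-score can be read as non-binding.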"}, "[2]": {"molecular_target": "Man(a1-3)[Man(a1-6)]Man(a1-6)[Man(a1-2)Man(a1-3)]Man(b1-4)GlcNAc(b1-4)GlcNAc", "procedure,_shortened": "as §1"}, "[3]": {"molecular_target": "Man(a1-3)[Man(a1-6)]Man(a1-6)[Man(a1-3)]Man(b1-4)GlcNAc(b1-4)GlcNAc", "procedure,_shortened": "as §1"}, "Man(b1-4)GlcNAc": {"molecular_target": "Man(b1-4)GlcNAc", "procedure,_shortened": "as §1"}, "[4]": {"molecular_target": "Neu5Ac(a2-3)Gal(b1-3)GalNAc(b1-3)Gal(a1-4)Gal(b1-4)Glc", "procedure,_shortened": "as §1"}, "[5]": {"molecular_target": "Neu5Ac(a2-3)Gal(b1-3)GlcNAc(b1-2)Man", "procedure,_shortened": "as §1"}, "[6]": {"molecular_target": "Neu5Ac(a2-3)Gal(b1-4)GlcNAc", "procedure,_shortened": "as §1"}, "[7]": {"molecular_target": "Neu5Ac(a2-3)Gal(b1-4)GlcNAc(b1-2)Man(a1-3)[Neu5Ac(a2-3)Gal(b1-4)GlcNAc(b1-2)Man(a1-6)]Man(b1-4)GlcNAc(b1-4)[Fuc(a1-6)]GlcNAc", "procedure,_shortened": "as §1"}, "[8]": {"molecular_target": "Neu5Ac(a2-3)Gal(b1-4)GlcNAc(b1-2)[Neu5Ac(a2-3)Gal(b1-4)GlcNAc(b1-4)]Man(a1-3)[GlcNAc(b1-4)][Neu5Ac(a2-3)Gal(b1-4)GlcNAc(b1-4)Man(a1-6)]Man(b1-4)GlcNAc(b1-4)GlcNAc", "procedure,_shortened": "as §1"}, "[9]": {"molecular_target": "Neu5Ac(a2-3)Gal(b1-4)[Fuc(a1-3)]GlcNAc(b1-3)Gal(b1-4)[Fuc(a1-3)]GlcNAc(b1-3)Gal(b1-4)[Fuc(a1-3)]GlcNAc", "procedure,_shortened": "as §1"}, "[10]": {"molecular_target": "Neu5Ac(a2-3)[Neu5Ac(a2-6)]GalNAc", "procedure,_shortened": "as §1"}, "[11]": {"molecular_target": "Neu5Ac(a2-6)Gal(b1-4)GlcNAc(b1-2)Man(a1-3)[GlcNAc(b1-4)][Neu5Ac(a2-6)Gal(b1-4)GlcNAc(b1-2)Man(a1-6)]Man(b1-4)GlcNAc(b1-4)GlcNAc", "procedure,_shortened": "as §1"}, "[12]": {"molecular_target": "Neu5Ac(a2-8)Neu5Gc(a2-3)Gal(b1-4)GlcNAc", "procedure,_shortened": "as §1"}, "[13]": {"molecular_target": "Neu5Gc(b2-6)Gal(b1-4)GlcNAc", "procedure,_shortened": "as §1"}},
  "note": "This is one part of a sample in which the strongest signals are shown more often than they occur.",
  "data": [
    {"binder": "B1", "values": [
      {"measurement": "glycan array binding signal (z-score)", "setting": "[1]", "value": -0.013},
      {"measurement": "glycan array binding signal (z-score)", "setting": "[2]", "value": -0.447},
      {"measurement": "glycan array binding signal (z-score)", "setting": "[3]", "value": -0.474},
      {"measurement": "glycan array binding signal (z-score)", "setting": "Man(b1-4)GlcNAc", "value": -1.02},
      {"measurement": "glycan array binding signal (z-score)", "setting": "[4]", "value": 0.43},
      {"measurement": "glycan array binding signal (z-score)", "setting": "[5]", "value": 0.26},
      {"measurement": "glycan array binding signal (z-score)", "setting": "[6]", "value": -0.826},
      {"measurement": "glycan array binding signal (z-score)", "setting": "[7]", "value": 0.415},
      {"measurement": "glycan array binding signal (z-score)", "setting": "[8]", "value": -0.482},
      {"measurement": "glycan array binding signal (z-score)", "setting": "[9]", "value": -0.094},
      {"measurement": "glycan array binding signal (z-score)", "setting": "[10]", "value": -1.44},
      {"measurement": "glycan array binding signal (z-score)", "setting": "[11]", "value": 0.549},
      {"measurement": "glycan array binding signal (z-score)", "setting": "[12]", "value": 12.8},
      {"measurement": "glycan array binding signal (z-score)", "setting": "[13]", "value": -0.722}
    ]}
  ]
}
